The supplement of paper PMC8728848
The full list was thinned out, with the strongest signals kept by preference.

Tests used:
Assay in all cases: glycan array binding signal (z-score within array); higher = stronger binding
Conditions in all cases: glycan notation: IUPAC condensed, linker removed
[1] = target: Fuc(a1-2)Gal(b1-3)GlcNAc(b1-2)Man(a1-3)[Fuc(a1-2)Gal(b1-3)GlcNAc(b1-2)Man(a1-6)]Man(b1-4)GlcNAc(b1-4)GlcNAc
Outline: (§1)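 From the Consortium for Functional Glycomics database, 3228 arrays were curated, keeping only those whose protein sequence was available. Binding is given as a within-array Z-score averaged across arrays sharing a protein sequence and across linkers. Negative Z-scores can be read as non-binding.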

Fuc(a1-2)Gal(b1-4)GlcNAc = target: Fuc(a1-2)Gal(b1-4)GlcNAc
Outline: as §1

[2] = target: Fuc(a1-2)Gal(b1-4)GlcNAc(b1-2)[Fuc(a1-2)Gal(b1-4)GlcNAc(b1-4)]Man(a1-3)[Fuc(a1-2)Gal(b1-4)GlcNAc(b1-2)Man(a1-6)]Man(b1-4)GlcNAc(b1-4)GlcNAc
Outline: as §1

[3] = target: Fuc(a1-2)Gal(b1-4)GlcNAc(b1-3)Gal(b1-4)GlcNAc
Outline: as §1

[4] = target: Fuc(a1-2)Gal(b1-4)[Fuc(a1-3)]GlcNAc
Outline: as §1

[5] = target: Fuc(a1-2)[Gal(a1-3)]Gal(b1-3)GlcNAc(b1-3)GalNAc
Outline: as §1

[6] = target: Fuc(a1-2)[Gal(a1-3)]Gal(b1-4)GlcNAc(b1-3)[Fuc(a1-2)[Gal(a1-3)]Gal(b1-4)GlcNAc(b1-6)]GalNAc
Outline: as §1

[7] = target: Fuc(a1-2)[Gal(a1-3)]Gal(b1-4)[Fuc(a1-3)]GlcNAc(b1-3)GalNAc
Outline: as §1

[8] = target: Fuc(a1-2)[GalNAc(a1-3)]Gal(b1-3)GlcNAc
Outline: as §1

[9] = target: Fuc(a1-2)[GalNAc(a1-3)]Gal(b1-4)GlcNAc(b1-3)Gal(b1-4)GlcNAc
Outline: as §1

Fuc(b1-3)GlcNAc = target: Fuc(b1-3)GlcNAc
Outline: as §1

[10] = target: Gal(a1-3)Gal(b1-4)GlcNAc(b1-2)Man(a1-3)[Gal(a1-3)Gal(b1-4)GlcNAc(b1-2)Man(a1-6)]Man(b1-4)GlcNAc(b1-4)GlcNAc
Outline: as §1

Gal(b1-2)Gal = target: Gal(b1-2)Gal
Outline: as §1

Gal(b1-3)Gal(b1-4)GlcNAc = target: Gal(b1-3)Gal(b1-4)GlcNAc
Outline: as §1

[11] = target: Gal(b1-3)Gal(b1-4)GlcNAc(b1-2)Man(a1-3)[Gal(b1-3)Gal(b1-4)GlcNAc(b1-2)Man(a1-6)]Man(b1-4)GlcNAc(b1-4)GlcNAc
Outline: as §1

Gal(b1-3)GlcNAc = target: Gal(b1-3)GlcNAc
Outline: as §1

[12] = target: Gal(b1-3)GlcNAc(b1-3)GalNAc
Outline: as §1

Gal(b1-3)GlcNAc6S = target: Gal(b1-3)GlcNAc6S
Outline: as §1

[13] = target: Gal(b1-3)[Neu5Ac(a2-6)]GalNAc
Outline: as §1

[14] = target: Gal(b1-4)GalNAc(b1-3)[Fuc(a1-2)]Gal(b1-4)GlcNAc
Outline: as §1

[15] = target: Gal(b1-4)GlcNAc(b1-2)Man(a1-6)Man(b1-4)GlcNAc(b1-4)GlcNAc
Outline: as §1

[16] = target: Gal(b1-4)GlcNAc(b1-2)Man(a1-6)[GlcNAc(b1-2)Man(a1-3)]Man(b1-4)GlcNAc(b1-4)GlcNAc
Outline: as §1

[17] = target: Gal(b1-4)GlcNAc(b1-3)Gal(b1-4)Glc
Outline: as §1

[18] = target: Gal(b1-4)GlcNAc(b1-3)Gal(b1-4)GlcNAc(b1-3)Gal(b1-4)GlcNAc(b1-3)Gal(b1-4)GlcNAc(b1-2)Man(a1-3)[Gal(b1-4)GlcNAc(b1-3)Gal(b1-4)GlcNAc(b1-3)Gal(b1-4)GlcNAc(b1-3)Gal(b1-4)GlcNAc(b1-2)Man(a1-6)]Man(b1-4)GlcNAc(b1-4)[Fuc(a1-6)]GlcNAc
Outline: as §1

[19] = target: Gal(b1-4)GlcNAc(b1-3)Gal(b1-4)GlcNAc(b1-3)Gal(b1-4)GlcNAc(b1-3)Gal(b1-4)GlcNAc(b1-3)Gal(b1-4)GlcNAc(b1-3)Gal(b1-4)GlcNAc(b1-2)Man(a1-3)[Gal(b1-4)GlcNAc(b1-3)Gal(b1-4)GlcNAc(b1-3)Gal(b1-4)GlcNAc(b1-3)Gal(b1-4)GlcNAc(b1-3)Gal(b1-4)GlcNAc(b1-3)Gal(b1-4)GlcNAc(b1-2)Man(a1-6)]Man(b1-4)GlcNAc(b1-4)GlcNAc
Outline: as §1

[20] = target: Gal(b1-4)GlcNAc(b1-3)Gal(b1-4)GlcNAc(b1-3)GalNAc
Outline: as §1

[21] = target: Gal(b1-4)GlcNAc(b1-3)Gal(b1-4)GlcNAc(b1-3)[Gal(b1-4)GlcNAc(b1-3)Gal(b1-4)GlcNAc(b1-6)]GalNAc
Outline: as §1

[22] = target: Gal(b1-4)GlcNAc(b1-3)[Gal(b1-4)GlcNAc(b1-6)]GalNAc
Outline: as §1

Gal(b1-4)GlcNAc6P = target: Gal(b1-4)GlcNAc6P
Outline: as §1

B1: AAL (Agrocybe aegerita), Q6WY08 (protein)
chain: MQGVNIYNISAGTSVDLAAPVTTGDIVTFFSSALNLNAGAGNPNNTTLNLFAENGAYLLHIAFRLQENVIIFNSRQPDGPWLVEQRVSDVANQFAGIDGKAMVTVFDHGDKYQVVINEKTVIQYTKQISGLTLSLSYNATEETSIFSTVVEAVTYTGLALEHHHHHH
glycan array binding signal (z-score) [1]: -0.105 | glycan array binding signal (z-score) (Fuc(a1-2)Gal(b1-4)GlcNAc): -0.146 | glycan array binding signal (z-score) [2]: -0.119 | glycan array binding signal (z-score) [3]: -0.138 | glycan array binding signal (z-score) [4]: -0.147 | glycan array binding signal (z-score) [5]: -0.119 | glycan array binding signal (z-score) [6]: -0.138 | glycan array binding signal (z-score) [7]: -0.136 | glycan array binding signal (z-score) [8]: -0.152 | glycan array binding signal (z-score) [9]: -0.112 | glycan array binding signal (z-score) (Fuc(b1-3)GlcNAc): -0.123 | glycan array binding signal (z-score) [10]: 7.5 | glycan array binding signal (z-score) (Gal(b1-2)Gal): -0.141 | glycan array binding signal (z-score) (Gal(b1-3)Gal(b1-4)GlcNAc): -0.135 | glycan array binding signal (z-score) [11]: 6.91 | glycan array binding signal (z-score) (Gal(b1-3)GlcNAc): -0.146 | glycan array binding signal (z-score) [12]: -0.149 | glycan array binding signal (z-score) (Gal(b1-3)GlcNAc6S): -0.129 | glycan array binding signal (z-score) [13]: -0.159 | glycan array binding signal (z-score) [14]: -0.135 | glycan array binding signal (z-score) [15]: -0.162 | glycan array binding signal (z-score) [16]: -0.145 | glycan array binding signal (z-score) [17]: -0.142 | glycan array binding signal (z-score) [18]: -0.096 | glycan array binding signal (z-score) [19]: -0.099 | glycan array binding signal (z-score) [20]: -0.131 | glycan array binding signal (z-score) [21]: -0.125 | glycan array binding signal (z-score) [22]: -0.153 | glycan array binding signal (z-score) (Gal(b1-4)GlcNAc6P): -0.163
